From PubChem BioAssay (Tox21) come the findings set out here.

Inconclusive results are not listed. A call without a number means that no potency is given here. The source made the active and inactive calls. The call rests on the fitted dose curve; in most records, active means well fitted cell-killing curve with a large enough effect in the repeat runs; inconclusive means weak or mixed curves, or effect the other way; inactive means flat fitted curve, though single readings scatter.

This assay in a line: qHTS assay to identify small molecule that activate the aryl hydrocarbon receptor (AhR) signaling pathway - cell viability counter screen (AID 743086).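 Further: HepG2 liver cells carrying the AhR DRE luciferase reporter; nearly all actives have a fitted effect of over 45% in size.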 To be noted: HepG2-AhR-luc viability, CellTiter-Fluor, 24 h; series mostly up to 70.3 µM; viability change, negative = cytotoxic: at the top concentration. The source says: U.S. Tox21 Program National Center for Advancing Translational Sciences [NCATS] NIH Chemical Genomics Center [NCGC] U.S. Environmental Protection Agency [EPA] National Institutes of Environmental Health Sciences [NIEHS] National Toxicology Program [NTP] U.S. Food and Drug Administration [FDA] Tox21 Assay overview: The Aryl hydrocarbon Receptor (AhR), a member of the family of basic helix-loop-helix transcription factors, is crucial to adaptive responses to environmental changes. AhR mediates cellular responses to environmental pollutants such as aromatic hydrocarbons through induction of phase I and II enzymes but also interacts with other nuclear receptor signaling pathways A cell based HepG2-AhR-luc assay (HG2L7.5c1 cell line, developed by Dr. Michael S. Denison, University of California at Davis) was used to assess the activation of AhR. HepG2 (human hepatocellular carcinoma) cells were stably transfected with an Ah receptor-responsive firefly luciferase reporter gene plasmid containing 20 dioxin responsive elements and luciferase reporter gene. Increased luciferase activity can be used to identify the compounds that induce AhR activation. The cytotoxicity of the compounds screened against the HepG2-AhR-luc cell line was tested in parallel by measuring the cell viability using CellTiter-Fluor assay in the same wells.
Tox21 Assay Protocol Summary: 4000 cells in 5 uL/well were dispensed into white wall/solid bottom 1536-well plates using a Multidrop Combi (Thermo Fisher Scientific Inc., Waltham, MA) dispenser. After the assay plates were incubated at 37C for 5 h, 23 nL of compound or DMSO vehicle was transferred to the assay plates by a pintool station (Kalypsys, San Diego, CA). The plates were incubated at 37C for 24 hr. For cell viability measurement, 1 ul/well of CellTiter-Fluor reagent (Promega, Madison, WI) was added into the assay plates using a Flying Reagent Dispenser (FRD) (Aurora Discovery, CA),and then the assay plates were incubated at 37C for 30 min. The fluorescence intensity in the plates was measured using a ViewLux plate reader (PerkinElmer, Shelton, CT), followed by the addition of 4 uL of ONE-Glo Luciferase Assay reagent (Promega) using an FRD (Aurora Discovery). After the assay plates were incubated at room temperature for 30 min, luminescence intensity was measured using a ViewLux plate reader (Perkin Elmer).
(Quantitative high-throughput screening tests each substance at several concentrations.)
`N[C@@H](Cc1cc(I)c(Oc2ccc(O)c(I)c2)c(I)c1)C(=O)O`: the Potency entry is “inactive”.
With `OCc1ccc(Cl)cc1Cl`, the Potency result is “inactive”.
`NC(N)=S`: the Potency entry was “inactive”.
For the molecule `Brc1ccc(Oc2ccc(Br)cc2)cc1`, the Potency entry is “inactive”.
On to `CC(=O)OC[C@H]1O[C@@](COC(C)=O)(O[C@H]2O[C@H](COC(C)=O)[C@@H](OC(C)=O)[C@H](OC(C)=O)[C@H]2OC(C)=O)[C@@H](OC(C)=O)[C@@H]1OC(C)=O`, for which the Potency entry was “inactive”.
The same measure, in the same setting: for `O=C(O)Cc1c[nH]c2ccccc12` the value was “inactive”; for `CCCN(CCC)C(=O)SCC`, “inactive”.
On to `COC(=O)/C=C\C(=O)OC`, for which the “viability change, negative = cytotoxic” value was 8.52% (inactive).
Consider `CCOC(=O)c1ccc(O)cc1`, for which the Potency entry was “inactive”.
`O=C(c1ccccc1)c1ccc(O)c(O)c1O`: the Potency result was “inactive”.
With `CCCCC(=O)O`, the Potency result is “inactive”.
Regarding `CCOC(=O)CC(=O)OCC`, the Potency entry was “inactive”.
For the molecule `CC1(C)[C@@H](O[C@H]2O[C@H](C(=O)O)[C@@H](O)[C@H](O)[C@H]2O[C@@H]2O[C@H](C(=O)O)[C@@H](O)[C@H](O)[C@H]2O)CC[C@]2(C)[C@H]3C(=O)C=C4[C@@H]5C[C@@](C)(C(=O)O)CC[C@]5(C)CC[C@@]4(C)[C@]3(C)CC[C@@H]12`, the Potency entry was “inactive”.
Same read-out and setting: for `CCCCCNCCCCC` the value was “inactive”; for `OCC(CO)(CO)CO`, “inactive”; for `Cc1cccc(C)c1[N+](=O)[O-]`, “inactive”.
Take `Cc1ccccc1C=O`: the Potency result is “inactive”.
For `O=C1C(N(CO)C(=O)NCO)N(CO)C(=O)N1CO` (stereo not given), the Potency entry is “inactive”.
The same measure, in the same setting: for `COc1cc(NC(=O)CC(C)=O)c(OC)cc1Cl` the value was “inactive”; for `OC[C@H]1O[C@@H](Oc2ccc(O)cc2)[C@H](O)[C@@H](O)[C@@H]1O`, “inactive”; for `Cc1ccc(C(C)C)cc1`, “inactive”.
In the case of `C=C(C)CC(C)(C)C`, the Potency entry was “inactive”.
As to `CC(=O)C(C)C`, the Potency result is “inactive”.
Consider `CCCCC(CC)COC(=O)c1ccc(C(=O)OCC(CC)CCCC)cc1` (stereo not given), for which the Potency entry was “inactive”.
Same read-out and setting: for `Cc1cc(CC(=O)O)n(C)c1C(=O)c1ccc(Cl)cc1` the value was “inactive”; for `CCCCCCCC(=O)O`, “inactive”.
As to `CC(CN1c2ccccc2Sc2ccccc21)N(C)C` (stereo not given), the “viability change, negative = cytotoxic” value is -9.17% (inactive).
Regarding `CCCCCCCCO`, the Potency entry was “inactive”.
As to `Cc1ccc(Cl)cc1`, the Potency result is “inactive”.
Turning to `COC(=O)OC`, the Potency entry is “inactive”.
`CCCCCCCCCCCC(=O)N(C)CC(=O)O`: the Potency entry was “inactive”.
For `CN1Cc2c(N)cccc2C(c2ccccc2)C1` (stereo not given), the Potency entry was “inactive”.
Take `CC(=O)OC/C=C(\C)CCC=C(C)C`: the Potency result was “inactive”.
`CC(O)CNCC(C)O` (stereo not given): the Potency result is “inactive”.
Turning to `Cc1cc(C)cc(O)c1`, the Potency result was “inactive”.
For `NC(=O)NC(N)=O`, the Potency result is “inactive”.
`CCCCCCCCCCCCCC(=O)O`: the Potency result was “inactive”.
Regarding `CCCOCC(C)O` (stereo not given), the Potency entry is “inactive”.
Take `C[Si](C)(C)N[Si](C)(C)C`: the Potency result is “inactive”.
In the case of `COc1ccc2cc3[n+](cc2c1OC)CCc1cc2c(cc1-3)OCO2`, the “viability change, negative = cytotoxic” value was -21.8% (inactive).
